According to PubChem BioAssay:
Potency and affinity values are given separately. Results filed as inconclusive are left out. Activity calls are given as the source filed them. Unless noted, no rule for the calls is given here.

Columns and labels:
[1] = PAX8 transcriptional activity inhibition in RMG-I – RMG-I cells, luciferase, cherry-pick, dose response (AID 687027;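 active = every replicate test run called active, with the signal dropping as expected and potency within twice the top valid dose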)
[2] = RMG-1 ovarian cancer cell viability loss – cherry-pick, dose response (AID 687029;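 active = signal drop whose fitted half-maximal concentration is at most twice the top valid dose, in every test run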;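 also: cells exposed to compound for 96 hours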)
[3] = IOSE-T80 viability loss, PAX8-independent line – cell-based, cherry-pick, selectivity assay for PAX8 inhibitor project, dose response (AID 687032;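 active = fitted half-maximal concentration for viability loss no higher than twice the top valid dose, in every repeat run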;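 also: cells exposed to compound for 96 h before reading; 0% = neutral control wells and -100% = 2 µM mitoxantrone kill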)
[4] = CMV-driven luciferase expression suppression in HEK293 – cell-based, luminescence, dry powder, counter-screen for Pax8 inhibitor project, dose response (AID 743020;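 active = signal-lowering compounds whose fitted half-maximal concentration is at or below twice the top tested dose in every run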;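 also: HEK293 cells stably expressing the CMV luciferase reporter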)
[5] = general cell-killing toxicity readout – plate reader, dry powder samples, cytotoxicity control for PAX8 inhibitor project, dose response (AID 743021)
[6] = IGROV1 cell killing – plate reader, dry powder samples, PAX8 inhibitor project, dose response (AID 743043);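 also: more negative means fewer viable cells or more cytotoxicity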
[7] = OVCAR-3 cell viability loss – plate reader, dry powder samples, PAX8 inhibitor project, dose response (AID 743044); conditions: max activity: at 35 µM, active compounds read low unless noted
[8] = toxicity toward immortalized ovarian surface epithelium – cell-based, plate reader, dry powder samples, cytotoxicity control for PAX8 inhibitor project, dose response (AID 743045);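 also: 0% = neutral control median and -100% = positive control median; more negative values mean more cell killing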
[9] = A2780 cell killing – plate reader, dry powder samples, cytotoxicity control, dose response (AID 743046);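 also: 0% = neutral control wells and -100% = cytotoxic reference compound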
[10] = OVCAR8 cell viability loss – plate reader, dry powder samples, PAX8 project, dose response (AID 743197)

COc1ccc2c3c([nH]c2c1)[C@@H](CO)N(C(=O)C1CC1)CC31CN(Cc2nccs2)C1
inactive: outcome [1] | outcome [2] | outcome [3] | outcome [4] | outcome [5] | outcome [6] | max activity [7] 23.4% [at 4.2 µM, active compounds read low] | outcome [8] | outcome [9] | outcome [10]

C[C@H]1CCCCO[C@H](CN(C)Cc2ccccc2)[C@@H](C)CN([C@@H](C)CO)C(=O)c2cc(NC(=O)Nc3ccc(C(F)(F)F)cc3)ccc2O1
inactive: outcome [1] | outcome [2] | outcome [3] | outcome [4] | outcome [5] | outcome [8] | outcome [9]

COc1ccc(-c2cn(CC[C@@H]3CC[C@H](NC(=O)Cc4ccccn4)[C@H](CO)O3)nn2)cc1
inactive: outcome [1] | outcome [2] | outcome [3] | outcome [4] | outcome [5] | outcome [6] | max activity [7] 27.6% [at 1 µM, active compounds read low] | outcome [8] | outcome [10]

C[C@H]1CCCCO[C@@H](CN(C)Cc2ccc(C(=O)O)cc2)[C@@H](C)CN([C@@H](C)CO)C(=O)c2cc(NS(=O)(=O)c3ccc(Cl)cc3)ccc2O1
inactive: outcome [1] | outcome [2] | outcome [3] | outcome [4] | outcome [5] | outcome [6] | max activity [7] 4.48% | outcome [8] | outcome [9] | outcome [10]

CN1[C@@H]2Cn3c(ccc(-c4ccccc4)c3=O)[C@H]1[C@@H](C(=O)NC1CCCCC1)[C@@H]2CO
inactive: outcome [1] | outcome [2] | outcome [3] | outcome [4] | outcome [5] | outcome [6] | max activity [7] -24.4% | outcome [8] | outcome [9] | outcome [10]

C[C@@H]1CN([C@H](C)CO)C(=O)c2cccc(NC(=O)Nc3ccc(C(F)(F)F)cc3)c2O[C@H]1CN(C)CC1CC1
inactive: outcome [1] | outcome [2] | outcome [3] | outcome [4] | outcome [5] | outcome [6] | max activity [7] -14% [at 0.26 µM, active compounds read low] | outcome [8] | outcome [9] | outcome [10]

CC=Cc1ccc2n(c1=O)C[C@H]1[C@H](CO)[C@@H](C(=O)NC3CCC3)N(CC)[C@@H]21 (mixture of isomers)
inactive: outcome [1] | outcome [2] | outcome [3] | outcome [4] | outcome [5] | outcome [6] | max activity [7] 9.45% | outcome [8] | outcome [9] | outcome [10]

O=C(Cc1ccccn1)N[C@@H]1CC[C@@H](CCn2cc(-c3ccccc3)nn2)O[C@H]1CO
inactive: outcome [1] | outcome [2] | outcome [3] | outcome [4] | outcome [5] | outcome [6] | max activity [7] 6.29% | outcome [8] | outcome [9] | outcome [10]

C[C@@H]1CN([C@@H](C)CO)C(=O)c2cccc(NS(=O)(=O)c3ccc(F)cc3)c2O[C@H]1CN(C)Cc1ccc(-c2ccccc2)cc1
inactive: outcome [1] | outcome [2] | outcome [3] | outcome [4] | outcome [5] | outcome [6] | max activity [7] 17.5% | outcome [8] | outcome [9] | outcome [10]

Fc1cccc(CN2C[C@@H]3N[C@H](C2)C3c2ccc(-c3ccccc3)cc2)c1 (stereo not given in full)
inactive: outcome [1] | outcome [2] | outcome [3] | outcome [4] | outcome [5] | outcome [8]

O=C(NC1CCCC1)N1CCCCN2[C@@H](CO)[C@@H](c3ccc(/C=C/c4ccccc4)cc3)[C@@H]2C1
inactive: outcome [1] | outcome [2] | outcome [3] | outcome [4] | outcome [5] | outcome [6] | max activity [7] 28.4% [at 2.1 µM, active compounds read low] | outcome [8] | outcome [10]

Cc1ccc(NC(=O)C2CC(=O)N/C(=N/N=C/c3ccco3)S2)cc1C (stereo not given)
inactive: outcome [1] | outcome [2] | outcome [3] | outcome [4] | outcome [5]

COC(=O)CN1C(=S)N(C)C(=O)C1CC(=O)Nc1ccccc1 (stereo not given)
inactive: outcome [1] | outcome [2] | outcome [3] | outcome [4] | outcome [5]

C[C@@H]1CN([C@@H](C)CO)C(=O)c2cc(NC(=O)Nc3ccccc3)ccc2O[C@@H](C)CCCCO[C@H]1CN(C)Cc1ccc(Cl)c(Cl)c1
inactive: outcome [1] | outcome [2] | outcome [3] | outcome [4] | outcome [5] | outcome [6] | max activity [7] -10.5% [at 8 µM, active compounds read low] | outcome [8] | outcome [10]

C[C@H]1CN([C@@H](C)CO)C(=O)c2cccc(NC(=O)Nc3ccc(C(F)(F)F)cc3)c2O[C@H]1CN(C)C(=O)NC1CCCCC1
inactive: outcome [1] | outcome [2] | outcome [3] | outcome [4] | outcome [5] | outcome [6] | max activity [7] -14.7% [at 8 µM, active compounds read low] | outcome [8]

C[C@@H]1CN([C@@H](C)CO)C(=O)c2cc(NS(=O)(=O)c3ccc(Cl)cc3)ccc2O[C@@H](C)CCCCO[C@H]1CN(C)C
inactive: outcome [1] | outcome [2] | outcome [3] | outcome [4] | outcome [5] | outcome [6] | max activity [7] -14.3% | outcome [8] | outcome [9] | outcome [10]

C[C@H]1CN([C@@H](C)CO)C(=O)c2cccc(NC(=O)Nc3cccc4ccccc34)c2O[C@H]1CN(C)CC1CC1
inactive: outcome [1] | outcome [2] | outcome [3] | outcome [4] | outcome [5] | outcome [6] | max activity [7] -29.9% | outcome [8] | outcome [9] | outcome [10]

COc1cccc(-c2ccc(C3[C@@H]4CN(Cc5cccc(F)c5)C[C@H]3N4)cc2)c1 (stereo not given in full)
inactive: outcome [1] | outcome [2] | outcome [3] | outcome [4] | outcome [5] | outcome [9] | outcome [10]

Cc1ccc(-c2ccc([C@@H]3[C@@H]4CN(Cc5ccccc5F)C[C@H]3N4)cc2)cc1
inactive: outcome [1] | outcome [2] | outcome [3] | outcome [4] | max activity [7] -28% | outcome [8] | outcome [10]

Cc1cc(=O)oc2ccc(OC(=O)CN3C(=O)c4cccc([N+](=O)[O-])c4C3=O)cc12
inactive: outcome [1] | outcome [2] | outcome [3] | outcome [5]

CN(C(=O)COC(=O)C1CCN(S(=O)(=O)c2c(Cl)cccc2Cl)CC1)C1CCS(=O)(=O)C1 (stereo not given)
inactive: outcome [1] | outcome [2] | outcome [4] | outcome [5]

O=C(Cc1ccc(F)cc1)OCC(=O)N1CCN(S(=O)(=O)c2ccc(Cl)cc2)CC1
inactive: outcome [1] | outcome [2] | outcome [4] | outcome [5]

O=C(NNC(=O)c1cccc2ccccc12)c1cccc(F)c1
inactive: outcome [1] | outcome [2] | outcome [4] | outcome [5]

Cc1ccc(/C=N/NC(=O)c2ccccn2)o1
inactive: activity change, negative = inhibition [1] 80.8% [at 8 µM] | outcome [2] | outcome [3] | outcome [5]

CCOC(=O)C1(Cc2ccc(OC)cc2)CCN(C(=O)CN2CCCCC2=O)CC1
inactive: outcome [1] | outcome [2] | outcome [3] | outcome [5]

O=C(Nc1ccccc1)N1CCCCN2[C@@H](CO)[C@@H](c3ccc(C#Cc4ccccc4)cc3)[C@@H]2C1
inactive: outcome [1] | outcome [2] | outcome [4] | outcome [5]
